Test results reported in the supplement of paper PMC11732987, “Enantioselective OTUD7B fragment discovery through chemoproteomics screening and high-throughput optimisation” (Communications Chemistry, 2025).

How the values were obtained:
Assay in all cases: log2 ratio of Biotin-Ahx-Ub-VS probe labelling (fragment/DMSO); higher = less target engagement (more negative = stronger competition), active = hit call of the paper (q ≤ 0.05, log2 ratio ≤ -1)
Settings in all cases: compound concentration: 200 uM; treatment time: 3 h
ALG13 = molecular target: T1, ALG13 (UniProt Q9NP73)
T1 sequence (whole entry): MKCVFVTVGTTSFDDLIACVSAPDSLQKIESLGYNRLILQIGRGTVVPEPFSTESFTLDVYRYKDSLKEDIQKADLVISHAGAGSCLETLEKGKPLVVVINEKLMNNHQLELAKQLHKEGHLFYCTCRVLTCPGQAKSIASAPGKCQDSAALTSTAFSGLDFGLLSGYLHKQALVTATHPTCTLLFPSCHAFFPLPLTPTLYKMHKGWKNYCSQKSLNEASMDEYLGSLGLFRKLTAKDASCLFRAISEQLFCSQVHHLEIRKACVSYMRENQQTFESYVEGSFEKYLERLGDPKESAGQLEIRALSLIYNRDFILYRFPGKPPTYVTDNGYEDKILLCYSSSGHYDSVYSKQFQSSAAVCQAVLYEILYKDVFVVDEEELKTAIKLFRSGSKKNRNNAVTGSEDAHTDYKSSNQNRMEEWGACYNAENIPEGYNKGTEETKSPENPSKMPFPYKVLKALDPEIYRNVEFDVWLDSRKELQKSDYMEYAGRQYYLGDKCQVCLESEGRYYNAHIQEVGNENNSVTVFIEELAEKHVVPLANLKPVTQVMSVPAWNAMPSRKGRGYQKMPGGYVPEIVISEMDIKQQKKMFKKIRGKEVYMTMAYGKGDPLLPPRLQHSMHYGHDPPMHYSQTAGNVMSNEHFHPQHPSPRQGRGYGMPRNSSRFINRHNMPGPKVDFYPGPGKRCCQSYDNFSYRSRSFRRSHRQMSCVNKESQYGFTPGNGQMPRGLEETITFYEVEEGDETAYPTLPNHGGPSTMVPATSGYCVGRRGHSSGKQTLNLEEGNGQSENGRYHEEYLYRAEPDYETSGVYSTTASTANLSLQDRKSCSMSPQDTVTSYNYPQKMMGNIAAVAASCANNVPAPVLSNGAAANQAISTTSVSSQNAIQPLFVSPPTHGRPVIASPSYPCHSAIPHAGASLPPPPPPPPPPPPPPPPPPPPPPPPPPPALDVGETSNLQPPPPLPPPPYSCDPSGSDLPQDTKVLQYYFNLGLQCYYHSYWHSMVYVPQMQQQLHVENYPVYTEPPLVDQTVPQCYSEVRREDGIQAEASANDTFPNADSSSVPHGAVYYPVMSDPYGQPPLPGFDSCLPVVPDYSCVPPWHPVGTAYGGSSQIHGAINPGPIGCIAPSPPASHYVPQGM
How it was run: (§1)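 Global-median-normalised Spectronaut label-free quantities were compared by unpaired t-test, and values are average log2 ratios of fragment over vehicle. Only proteins with ≥2 unique peptides were used. HEK293T lysate (495 µg per sample) was treated in triplicate with fragment at 200 µM or vehicle for 3 h and then with Biotin-Ahx-Ub-VS at 0.5 µM final for 1 h. Labelled DUBs were then NeutrAvidin-enriched, digested with LysC and trypsin, and run by diaPASEF LC-MS/MS.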

ATXN3 = ATXN3 (UniProt P54252)
Sequence of ATXN3 (P54252 whole entry): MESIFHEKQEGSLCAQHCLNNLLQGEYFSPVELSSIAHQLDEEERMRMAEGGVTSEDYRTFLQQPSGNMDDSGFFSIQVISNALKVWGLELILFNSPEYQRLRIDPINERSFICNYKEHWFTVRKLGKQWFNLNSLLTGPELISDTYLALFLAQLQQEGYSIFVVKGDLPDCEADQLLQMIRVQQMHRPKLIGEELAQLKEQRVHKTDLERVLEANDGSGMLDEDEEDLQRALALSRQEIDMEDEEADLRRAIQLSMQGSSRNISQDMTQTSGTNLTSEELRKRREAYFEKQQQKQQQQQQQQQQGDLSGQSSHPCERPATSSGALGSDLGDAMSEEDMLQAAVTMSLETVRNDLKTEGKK
How it was run: as §1

BAP1 = molecular target: T2, BAP1 (UniProt Q92560)
T2 sequence (whole entry): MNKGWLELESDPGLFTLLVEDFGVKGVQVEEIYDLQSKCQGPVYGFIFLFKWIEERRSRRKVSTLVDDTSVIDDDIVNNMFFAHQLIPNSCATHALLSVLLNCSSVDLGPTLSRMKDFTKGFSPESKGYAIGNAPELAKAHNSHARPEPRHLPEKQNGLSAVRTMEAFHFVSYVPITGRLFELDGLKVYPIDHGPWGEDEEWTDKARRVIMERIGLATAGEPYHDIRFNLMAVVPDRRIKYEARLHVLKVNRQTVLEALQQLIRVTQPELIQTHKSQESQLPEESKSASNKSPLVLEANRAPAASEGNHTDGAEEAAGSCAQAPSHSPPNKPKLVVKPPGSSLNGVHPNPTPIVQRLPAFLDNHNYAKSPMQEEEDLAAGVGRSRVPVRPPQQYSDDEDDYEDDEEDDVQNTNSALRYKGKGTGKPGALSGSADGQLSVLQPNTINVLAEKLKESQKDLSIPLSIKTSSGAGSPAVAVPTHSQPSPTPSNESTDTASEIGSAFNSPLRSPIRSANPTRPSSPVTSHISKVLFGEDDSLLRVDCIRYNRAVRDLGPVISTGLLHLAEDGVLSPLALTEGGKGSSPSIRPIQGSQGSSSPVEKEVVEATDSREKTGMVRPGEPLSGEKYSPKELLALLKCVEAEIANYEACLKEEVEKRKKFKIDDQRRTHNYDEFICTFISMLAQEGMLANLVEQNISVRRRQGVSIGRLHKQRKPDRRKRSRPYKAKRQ
How it was run: as §1

EIF3F = EIF3F (UniProt O00303)
Sequence of EIF3F (O00303 whole entry): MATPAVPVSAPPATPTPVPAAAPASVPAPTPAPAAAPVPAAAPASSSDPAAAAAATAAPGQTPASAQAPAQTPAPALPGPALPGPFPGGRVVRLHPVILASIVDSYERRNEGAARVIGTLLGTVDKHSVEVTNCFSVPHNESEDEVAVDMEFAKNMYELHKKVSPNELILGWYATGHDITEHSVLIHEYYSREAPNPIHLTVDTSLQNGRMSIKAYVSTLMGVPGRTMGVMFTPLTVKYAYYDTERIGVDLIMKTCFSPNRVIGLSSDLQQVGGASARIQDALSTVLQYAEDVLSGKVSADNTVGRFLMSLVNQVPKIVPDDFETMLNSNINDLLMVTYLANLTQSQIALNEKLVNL
How it was run: as §1

EIF3H = EIF3H (UniProt O15372)
Sequence of EIF3H (O15372 whole entry): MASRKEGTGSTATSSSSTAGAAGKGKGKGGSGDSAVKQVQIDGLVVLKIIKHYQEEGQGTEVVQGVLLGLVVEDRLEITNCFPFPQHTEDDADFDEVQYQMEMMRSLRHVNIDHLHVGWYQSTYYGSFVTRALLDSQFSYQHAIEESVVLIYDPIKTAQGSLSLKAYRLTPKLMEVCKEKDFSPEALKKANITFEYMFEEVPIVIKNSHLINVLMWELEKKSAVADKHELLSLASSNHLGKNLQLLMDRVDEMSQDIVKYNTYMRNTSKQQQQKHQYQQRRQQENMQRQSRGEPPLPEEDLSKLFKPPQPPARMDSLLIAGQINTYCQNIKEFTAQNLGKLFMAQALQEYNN
How it was run: as §1

FAM105A = molecular target: T3, FAM105A (UniProt Q9NUU6)
T3 sequence (whole entry): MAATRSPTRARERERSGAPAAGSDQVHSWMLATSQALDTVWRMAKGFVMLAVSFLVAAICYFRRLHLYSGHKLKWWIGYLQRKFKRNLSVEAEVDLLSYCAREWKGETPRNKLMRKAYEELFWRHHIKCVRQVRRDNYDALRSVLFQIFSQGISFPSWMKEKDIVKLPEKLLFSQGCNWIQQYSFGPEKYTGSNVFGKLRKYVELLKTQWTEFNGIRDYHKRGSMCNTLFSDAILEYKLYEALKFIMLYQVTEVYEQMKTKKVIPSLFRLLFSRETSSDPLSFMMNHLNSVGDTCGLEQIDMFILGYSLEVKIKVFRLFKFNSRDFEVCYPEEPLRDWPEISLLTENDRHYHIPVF
How it was run: as §1

OTUB1 = OTUB1 (UniProt Q96FW1)
Sequence of OTUB1 (Q96FW1 whole entry): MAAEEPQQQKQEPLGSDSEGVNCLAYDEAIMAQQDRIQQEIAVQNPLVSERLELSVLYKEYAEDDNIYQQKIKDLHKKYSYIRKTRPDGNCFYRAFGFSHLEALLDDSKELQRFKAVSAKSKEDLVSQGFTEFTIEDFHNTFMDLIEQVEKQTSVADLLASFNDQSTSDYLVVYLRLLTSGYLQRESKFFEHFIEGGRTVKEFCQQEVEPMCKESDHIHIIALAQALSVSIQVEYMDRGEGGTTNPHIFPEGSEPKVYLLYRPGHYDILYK
How it was run: as §1

OTUD4 = molecular target: T4, OTUD4 (UniProt Q01804)
T4 sequence (whole entry): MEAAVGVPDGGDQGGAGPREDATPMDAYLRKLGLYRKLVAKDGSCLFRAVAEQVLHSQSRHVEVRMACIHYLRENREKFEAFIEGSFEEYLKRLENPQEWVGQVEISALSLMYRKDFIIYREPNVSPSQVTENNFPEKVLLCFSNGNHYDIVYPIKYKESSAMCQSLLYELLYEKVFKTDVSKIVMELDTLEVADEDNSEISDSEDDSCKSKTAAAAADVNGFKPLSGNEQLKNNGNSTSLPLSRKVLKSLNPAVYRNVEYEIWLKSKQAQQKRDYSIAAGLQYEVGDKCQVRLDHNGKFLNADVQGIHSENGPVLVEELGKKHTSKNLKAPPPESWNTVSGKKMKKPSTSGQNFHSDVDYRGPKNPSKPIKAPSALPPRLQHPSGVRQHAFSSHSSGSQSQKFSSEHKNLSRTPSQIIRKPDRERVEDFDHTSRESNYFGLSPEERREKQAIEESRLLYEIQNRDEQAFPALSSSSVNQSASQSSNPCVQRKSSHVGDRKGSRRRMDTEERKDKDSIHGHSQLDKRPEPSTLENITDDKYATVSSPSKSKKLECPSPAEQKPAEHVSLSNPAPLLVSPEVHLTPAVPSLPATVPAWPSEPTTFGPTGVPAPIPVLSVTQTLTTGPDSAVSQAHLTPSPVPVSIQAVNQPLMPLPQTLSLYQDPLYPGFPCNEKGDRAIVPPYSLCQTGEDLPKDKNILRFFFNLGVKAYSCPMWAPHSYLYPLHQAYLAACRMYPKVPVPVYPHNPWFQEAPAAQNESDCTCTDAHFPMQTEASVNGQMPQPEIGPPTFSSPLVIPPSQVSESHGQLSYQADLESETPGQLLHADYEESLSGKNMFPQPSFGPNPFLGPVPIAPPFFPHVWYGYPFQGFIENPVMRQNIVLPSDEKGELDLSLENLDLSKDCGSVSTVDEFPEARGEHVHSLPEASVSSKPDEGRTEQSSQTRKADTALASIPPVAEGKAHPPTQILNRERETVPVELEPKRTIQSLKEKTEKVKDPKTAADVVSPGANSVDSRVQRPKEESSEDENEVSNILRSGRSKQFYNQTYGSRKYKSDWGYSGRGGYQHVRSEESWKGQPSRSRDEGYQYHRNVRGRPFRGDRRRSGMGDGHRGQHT
How it was run: as §1

OTUD5 = molecular target: T5, OTUD5 (UniProt Q96G74)
T5 sequence (whole entry): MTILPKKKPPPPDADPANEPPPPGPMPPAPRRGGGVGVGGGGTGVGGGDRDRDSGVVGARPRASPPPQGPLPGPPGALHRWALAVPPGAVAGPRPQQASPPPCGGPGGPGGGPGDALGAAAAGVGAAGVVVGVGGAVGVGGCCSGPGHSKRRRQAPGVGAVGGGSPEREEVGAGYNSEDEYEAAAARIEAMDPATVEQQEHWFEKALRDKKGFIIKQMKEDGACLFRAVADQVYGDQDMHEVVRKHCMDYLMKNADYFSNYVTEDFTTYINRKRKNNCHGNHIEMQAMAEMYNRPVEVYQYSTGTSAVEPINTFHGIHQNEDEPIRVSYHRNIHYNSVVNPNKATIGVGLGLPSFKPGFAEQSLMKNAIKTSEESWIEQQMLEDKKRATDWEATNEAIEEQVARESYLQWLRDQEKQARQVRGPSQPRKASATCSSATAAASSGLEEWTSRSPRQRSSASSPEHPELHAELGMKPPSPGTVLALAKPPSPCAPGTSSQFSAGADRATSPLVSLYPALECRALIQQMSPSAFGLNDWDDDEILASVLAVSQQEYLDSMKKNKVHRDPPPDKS
How it was run: as §1

Measured: log2 ratio of Biotin-Ahx-Ub-VS probe labelling

O=C(CCl)Nc1ccc(Cl)c(F)c1
active: ATXN3 -1.07 | BAP1 -3.03 | OTUD4 -1.33
inactive: ALG13 0.149 | EIF3F -0.0742 | EIF3H 0.246 | FAM105A -0.175 | OTUB1 -0.259 | OTUD5 -0.992
